The source made the active and inactive calls. Unless noted, no rule for the calls is given here.
Tests used:
[1] = anti-His antibody binders, primary screen, artefact control for SMM control protein annotation, biochemical, small-molecule microarray, 635 nm fluorescence (AID 1128); conditions: anti-His Alexa647 antibody binding, higher = more signal;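 also: score merges feature fluorescence with signal-to-noise for each printed compound spot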
[2] = tested on: Human papillomavirus type 1a E7 protein (residues 1-88); assay: HPV1a E7 small-molecule binders, primary screen, biochemical, small-molecule microarray, residues 1-88, 635 nm (AID 1129); conditions: small-molecule microarray binding, fluorescence 635 nm; higher = more signal
[3] = molecular target: Focal adhesion kinase 1 (Homo sapiens) (UniProt Q05397); assay: small-molecule microarray binders of FAK, primary screen, biochemical, 635/667 nm fluorescence, BSA, DTT (AID 1130); conditions: PTK2 binding, 635 nm fluorescence, higher = more signal;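 also: composite of spot emission at 667 nm and signal to noise over triplicate slides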
[4] = tested on: Fibrinogen (Alexa647-labelled); assay: fibrinogen binders on compound microarrays, profiling panel, artefact control for SMM control-protein annotation, biochemical, small-molecule microarray, 635/667 nm fluorescence (AID 1131); conditions: fibrinogen-A647 binding fluorescence, higher = more signal;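 also: z-score merges 667 nm fluorescence with per-spot signal-to-noise over triplicate slides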
[5] = molecular target: Follistatin (Homo sapiens) (UniProt P19883); assay: follistatin binders on small-molecule microarrays, primary screen, biochemical, small-molecule microarray, 635/667 nm fluorescence (AID 1132); conditions: FST binding, 635 nm fluorescence, higher = more signal
[6] = molecular target: Fibroblast growth factor 2 (Homo sapiens) (UniProt P09038); assay: FGF2 binders on small-molecule microarrays, primary screen, biochemical, small-molecule microarray, 635/667 nm fluorescence (AID 1133); conditions: small-molecule microarray binding, FGF2, fluorescence 635/667; higher = more signal
[7] = mitochondrial membrane potential change in A549 cells, profiling panel, cell-based, JC-1 fluorescence, basal, 24 h, 100 nL (AID 1138); conditions: higher = more signal;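 also: A549 lung adenocarcinoma cells under basal conditions with no added stimulus; test concentration not given here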
Lefty1 = Lefty1 binders on small-molecule microarrays, primary screen, biochemical, small-molecule microarray, 635/667 nm fluorescence (AID 1139); conditions: small-molecule microarray binding, fluorescence 635/667; higher = more signal
[8] = tested on: wheat germ agglutinin (Triticum aestivum), Alexa647-labelled; assay: wheat germ agglutinin binders on compound microarrays, profiling panel, artefact control for SMM control-protein annotation, biochemical, small-molecule microarray, 635/667 nm fluorescence (AID 1140); conditions: WGA-A647 binding, 635 nm fluorescence, higher = more signal;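 also: score merges 667 nm feature emission with signal to noise over triplicate slides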
[9] = molecular target: Luciferin 4-monooxygenase (Photinus pyralis) (UniProt P08659); assay: firefly luciferase enzyme inhibitors, primary screen, biochemical, luminescence, purified enzyme, 2006 set (AID 1141); conditions: SteadyGlo luminescence, 30 min, higher = more signal, called active from +8 up or from −8 down;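 also: cell-free assay with purified firefly luciferase at 100 ng per well in PBS; test concentration not given here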
[10] = tested on: Wnt5a (protein binding on small-molecule microarray); assay: Wnt5a binders on small-molecule microarray, primary screen, biophysical, 635/667 nm fluorescence (AID 1142); conditions: 635 nm fluorescence, higher = more signal;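 also: fluorescence read at 667 nm with signal to noise per printed feature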
[11] = cell viability in Huh7 cells, primary screen, cytotoxicity control for HCV replication inhibitor project, CellTiter-Glo luminescence, basal, 48 h (AID 1143); conditions: Huh7 HCV replicon, higher = more signal, called active from +8 up or from −8 down;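 also: Huh7 hepatoma cells carrying a hepatitis C replication reporter with no stimulus; test concentration not given here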
[12] = P. aeruginosa biofilm formation inhibitors, primary screen, PAO1 strain, BacTiter-Glo luminescence, LB-PBS (AID 1144); conditions: 12 h, higher = more signal
[13] = CREB reporter modulators without forskolin, primary screen, cell-based, PC12, CRE-LacZ reporter, unstimulated (AID 1145); conditions: no forskolin, luminescence, 4.5 h, higher = more signal, called active from +8 up or from −8 down
[14] = CREB reporter modulators under forskolin, primary screen, cell-based, PC12, CRE-LacZ reporter, forskolin-stimulated (AID 1146); conditions: luminescence, 4.5 h, higher = more signal, called active from +8 up or from −8 down;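 also: PC12 cells with 6xCRE LacZ reporter stimulated by forskolin 10 µM; beta-galactosidase reporter signal reflecting CREB driven transcription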
[15] = molecular target: Streptavidin (Streptomyces avidinii) (UniProt P22629); assay: streptavidin binders on small-molecule microarray, primary screen, artefact control for SMM compound annotation, biophysical, 635/667 nm fluorescence (AID 1147); conditions: streptavidin binding, higher = more signal;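 also: signal reflects streptavidin binding to arrayed compounds as a control protein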
[16] = small-molecule binders of probe aInhba, primary screen, biochemical, small-molecule microarray, 635/667 nm fluorescence (AID 1148); conditions: higher = more signal;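 also: score merges 667nm spot fluorescence with signal-to-noise for antibody binding to printed compounds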
Torsin-1A (Homo sapiens) [17] = molecular target: Torsin-1A (Homo sapiens) (UniProt O14656); assay: torsin A binders from cell lysate, primary screen, small-molecule microarray, wild-type, 635/667 nm (AID 1149); conditions: COS7 hTOR1A-WT lysate, 635 nm fluorescence, higher = more signal
Torsin-1A (Homo sapiens) [18] = molecular target: Torsin-1A (Homo sapiens) (UniProt O14656); assay: small-molecule binders of mutant TOR1A in lysate, primary screen, cell lysate, small-molecule microarray, COS7 lysate, 635/667 nm fluorescence (AID 1150); conditions: COS7 hTOR1A mutant lysate, 635 nm fluorescence, higher = more signal;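 also: score pools 667 nm emission and signal to noise measuring lysate protein binding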
[19] = tested on: Sonic hedgehog protein (Shh); assay: small-molecule binders of Shh protein, primary screen, biochemical, small-molecule microarray, 635/667 nm fluorescence (AID 1151); conditions: small-molecule microarray binding, 635 nm fluorescence; higher = more signal;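 also: Shh protein binding to compounds spotted on small-molecule microarray slides; score combines spot fluorescence intensity with signal-to-noise across triplicate slides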

Chain of Follistatin (Homo sapiens) (P19883 whole entry, looked up): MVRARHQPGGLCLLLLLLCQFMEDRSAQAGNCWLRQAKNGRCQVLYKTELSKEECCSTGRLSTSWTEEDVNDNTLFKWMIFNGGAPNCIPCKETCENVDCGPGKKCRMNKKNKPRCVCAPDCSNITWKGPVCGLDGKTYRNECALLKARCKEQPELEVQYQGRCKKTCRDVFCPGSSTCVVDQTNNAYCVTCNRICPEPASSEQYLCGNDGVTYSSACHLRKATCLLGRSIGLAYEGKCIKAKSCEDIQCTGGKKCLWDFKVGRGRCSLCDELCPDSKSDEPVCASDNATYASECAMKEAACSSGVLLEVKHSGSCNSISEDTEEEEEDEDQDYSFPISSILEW
Chain of Luciferin 4-monooxygenase (Photinus pyralis) (P08659 whole entry, looked up): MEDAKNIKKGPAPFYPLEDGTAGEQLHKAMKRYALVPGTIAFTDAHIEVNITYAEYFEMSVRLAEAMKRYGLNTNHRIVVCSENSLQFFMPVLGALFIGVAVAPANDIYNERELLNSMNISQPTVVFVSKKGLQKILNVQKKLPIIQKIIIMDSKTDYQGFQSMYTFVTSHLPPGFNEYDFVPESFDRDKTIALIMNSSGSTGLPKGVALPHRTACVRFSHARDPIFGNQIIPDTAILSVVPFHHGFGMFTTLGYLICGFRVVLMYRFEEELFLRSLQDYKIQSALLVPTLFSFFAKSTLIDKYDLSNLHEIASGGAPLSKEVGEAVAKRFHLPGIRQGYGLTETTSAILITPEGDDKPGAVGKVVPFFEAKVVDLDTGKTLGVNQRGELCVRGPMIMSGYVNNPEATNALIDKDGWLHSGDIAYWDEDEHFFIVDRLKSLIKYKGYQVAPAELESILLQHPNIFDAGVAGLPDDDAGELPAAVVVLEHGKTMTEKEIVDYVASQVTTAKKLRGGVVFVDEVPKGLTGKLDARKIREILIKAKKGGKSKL
Chain of Streptavidin (Streptomyces avidinii) (P22629 whole entry, looked up): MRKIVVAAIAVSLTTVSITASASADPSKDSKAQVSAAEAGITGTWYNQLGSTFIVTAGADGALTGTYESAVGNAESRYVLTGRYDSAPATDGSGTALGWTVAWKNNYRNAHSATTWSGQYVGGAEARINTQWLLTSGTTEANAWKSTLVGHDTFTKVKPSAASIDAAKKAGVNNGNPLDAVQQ
Chain of Torsin-1A (Homo sapiens) (O14656 whole entry, looked up): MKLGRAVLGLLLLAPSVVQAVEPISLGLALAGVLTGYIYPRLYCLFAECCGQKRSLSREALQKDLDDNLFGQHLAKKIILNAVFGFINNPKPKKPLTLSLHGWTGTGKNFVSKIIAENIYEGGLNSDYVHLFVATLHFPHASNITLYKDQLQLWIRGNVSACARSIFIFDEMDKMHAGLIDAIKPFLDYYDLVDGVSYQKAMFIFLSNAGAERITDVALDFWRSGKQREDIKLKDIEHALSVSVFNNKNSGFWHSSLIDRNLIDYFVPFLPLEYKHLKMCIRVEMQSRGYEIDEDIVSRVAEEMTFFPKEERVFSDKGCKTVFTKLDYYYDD
Chain of Focal adhesion kinase 1 (Homo sapiens) (Q05397 whole entry, looked up): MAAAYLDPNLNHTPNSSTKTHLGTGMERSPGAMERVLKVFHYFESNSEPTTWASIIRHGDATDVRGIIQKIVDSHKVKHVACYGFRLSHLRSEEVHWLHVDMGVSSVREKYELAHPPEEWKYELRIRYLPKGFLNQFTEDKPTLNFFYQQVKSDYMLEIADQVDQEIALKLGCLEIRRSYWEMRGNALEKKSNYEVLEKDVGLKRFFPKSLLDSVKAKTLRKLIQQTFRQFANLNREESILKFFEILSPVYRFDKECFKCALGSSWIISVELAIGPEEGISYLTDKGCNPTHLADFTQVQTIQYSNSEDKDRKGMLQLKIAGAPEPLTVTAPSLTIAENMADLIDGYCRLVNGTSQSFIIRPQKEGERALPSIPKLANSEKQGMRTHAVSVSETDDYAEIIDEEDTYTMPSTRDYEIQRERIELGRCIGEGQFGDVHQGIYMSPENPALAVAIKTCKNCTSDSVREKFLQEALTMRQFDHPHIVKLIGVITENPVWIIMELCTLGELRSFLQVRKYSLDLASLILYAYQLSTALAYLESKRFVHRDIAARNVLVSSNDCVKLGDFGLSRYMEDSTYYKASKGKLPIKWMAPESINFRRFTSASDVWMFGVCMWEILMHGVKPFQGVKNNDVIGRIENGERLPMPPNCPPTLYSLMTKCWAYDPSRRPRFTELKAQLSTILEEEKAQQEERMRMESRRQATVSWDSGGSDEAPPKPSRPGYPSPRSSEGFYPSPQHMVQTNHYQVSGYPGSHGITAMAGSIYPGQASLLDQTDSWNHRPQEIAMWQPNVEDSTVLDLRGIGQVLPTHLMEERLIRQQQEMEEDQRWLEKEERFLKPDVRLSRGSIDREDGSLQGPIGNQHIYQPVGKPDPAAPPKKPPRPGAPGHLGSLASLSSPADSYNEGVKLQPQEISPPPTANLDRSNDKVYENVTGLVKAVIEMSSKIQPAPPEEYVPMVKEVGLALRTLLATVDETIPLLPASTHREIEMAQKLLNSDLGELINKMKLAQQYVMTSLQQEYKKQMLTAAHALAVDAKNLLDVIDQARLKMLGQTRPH
Chain of Fibroblast growth factor 2 (Homo sapiens) (P09038 whole entry, looked up): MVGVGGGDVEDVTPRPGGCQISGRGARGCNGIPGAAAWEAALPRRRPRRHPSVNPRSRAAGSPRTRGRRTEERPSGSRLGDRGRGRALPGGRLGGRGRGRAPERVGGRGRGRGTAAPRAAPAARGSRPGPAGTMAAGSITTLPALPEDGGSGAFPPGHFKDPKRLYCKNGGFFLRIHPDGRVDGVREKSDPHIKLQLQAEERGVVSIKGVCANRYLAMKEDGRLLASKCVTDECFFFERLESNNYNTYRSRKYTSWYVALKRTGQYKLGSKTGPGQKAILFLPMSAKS

Structure (SMILES)	composite z-score [1]	composite z-score [2]	composite z-score [3]	composite z-score [4]	composite z-score [5]	composite z-score [6]	z-score [7]	composite z-score (Lefty1)	composite z-score [8]	z-score [9]	composite z-score [10]	z-score [11]	z-score [12]	z-score [13]	z-score [14]	composite z-score [15]	composite z-score [16]	composite z-score (Torsin-1A (Homo sapiens) [17])	composite z-score (Torsin-1A (Homo sapiens) [18])	composite z-score [19]
COCCOC(=O)N1C(=O)[C@@]2(c3cc(C#CCNC(N)=O)ccc31)[C@H](C(=O)N1CCCCCCC1)[C@H]1C(=O)O[C@H](c3ccccc3)[C@H](c3ccccc3)N1[C@@H]2c1ccccc1OCCO	0.455	1.14	0.784	0.47	1.33	0.385	-0.751	1.21	0.835	-0.201 (inactive)	0.472	-0.798 (inactive)	-0.416 (inactive)	-0.602 (inactive)	-1.01 (inactive)	0.875	0.218	0.207	0.645	1.09
CC(=O)NCCCC[C@@H]1NC(=O)[C@H]2C[C@@H](C(=O)NCCCCCCN(C)C)[C@@H](c3ccc(O)cc3)N2C1=O	3.14	1.25	0.554	0.793	1.34	0.903	-1.26	1.55	1.29	0.0866 (inactive)	0.124	-0.0718 (inactive)	-0.181 (inactive)	0.281 (inactive)	0.403 (inactive)	1.36	1.12	1.6	1.21	1.79
COC(=O)C(CC#Cc1ccc2c(c1)[C@]1(C(=O)N2)[C@H](C(=O)N2CCCCCCC2)[C@H]2C(=O)O[C@H](c3ccccc3)[C@H](c3ccccc3)N2[C@@H]1c1ccc(O)cc1)C(=O)OC	-0.231	-1.54	-0.222	-2.05	-0.408	-1.1	-1.03	-0.227	-1.42	-0.269 (inactive)	-0.593	-4.23 (inactive)	0.144 (inactive)	0.0736 (inactive)	-0.928 (inactive)	-1.01	0.539	-0.998	-0.529	-0.657
CCCN1C(=O)[C@@]2(CCS(=O)(=O)c3ccccc3)N=C(c3ccc(OCCCO)cc3)O[C@H]2c2ccccc21	2.79	1.23	0.494	0.762	1.4	0.961	0.782	0.78	0.46	-0.869 (inactive)	0.286	-4.26 (inactive)	-1.6 (inactive)	0.997 (inactive)	-1.61 (inactive)	-0.0174	0.0528	0.069	0.655	1.58
